We go through 13 compounds from PubChem BioAssay.

The source made the active and inactive calls. Unless noted, no rule for the calls is given here.

Assay [1] in a line: HepG2 liver cancer cell viability effects, profiling panel, resazurin fluorescence, 24 h, PK04 Diversity Set (AID 1172). Also: test concentration not given here. The settings on record: higher = more signal. On the technique in general: Alamar Blue is a resazurin reagent that responds to reducing activity.
A short description of assay [2]: basal S. cerevisiae growth modulation, no modifier, primary screen, OD600, strain BY4716, 24 h, basal condition (AID 1173). The settings on record: OD600, 24 h, higher = more signal, called active from +8 up or from −8 down.
A short description of assay [3]: MM1S myeloma cell viability, profiling panel, resazurin fluorescence, basal, 24 h, PK04 Diversity Set (AID 1174).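 Also: MM1S multiple myeloma cell line; test concentration not given here.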 The settings on record: higher = more signal, called active from +8 up or from −8 down.
Assay [4] deals with Dihydroorotate dehydrogenase (quinone), mitochondrial (Plasmodium falciparum (isolate 3D7)) (UniProt Q08210). The assay can be described thus: PfDHODH enzyme inhibitors, primary screen, biochemical, C-terminal His tag, absorbance 600 nm (AID 1175).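 Also: recombinant parasite enzyme with a five histidine tag at its C terminus; test concentration not given here.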 Conditions: DCIP absorbance 600 nm, higher = more signal, called active from +8 up or from −8 down.
Assay [5] can be described thus: P. aeruginosa biofilm formation inhibitors, primary screen, strain PAO1, LB-PBS medium, absorbance 600 nm (AID 1176). Also: test concentration not given here. Conditions: P. aeruginosa PAO1 growth/biofilm, A600, 12 h; higher = more signal.
Assay [6] can be described thus: S. cerevisiae RM11-1a growth modifiers, primary screen, strain RM11-1a, OD600, basal, 24 h (AID 1177).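 Also: cultures grown under basal conditions with no added stressor; test concentration not given here.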 Conditions: OD600, 24 h, higher = more signal, called active from +8 up or from −8 down.
Assay [7] can be described thus: E. coli acrAB mutant growth effects, primary screen, E. coli filamentation inducers, strain DRC39, OD650, 24 h (AID 1178).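 Also: growth measured as culture turbidity by optical density at 650 nm; test concentration not given here.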 The settings on record: higher = more signal, called active from +8 up or from −8 down.
A short description of assay [8]: E. coli acrAB mutant growth effects, primary screen, E. coli filamentation inducers, strain DRC39, OD650, 48 h (AID 1179).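 Also: screen aims at cell division blockers that make cells filament.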 Conditions: E. coli DRC39 delta-acrAB growth, higher = more signal, called active from +8 up or from −8 down.
Assay [9] in a line: RPMI8226 myeloma cell viability, profiling panel, resazurin fluorescence, basal, 24 h, PK04 Diversity Set (AID 1180).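 Also: RPMI8826 multiple myeloma cell line at 5000 cells per well; test concentration not given here.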 The settings on record: higher = more signal.
The target of assay [10] is E3 ubiquitin-protein ligase XIAP (Homo sapiens) (UniProt P98170). The assay can be described thus: XIAP binders, primary screen, biophysical, small-molecule microarray, fluorescence 635 nm (AID 1181).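 Also: score merges 667 nm emission and signal to noise over triplicate slides.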 Conditions: small-molecule microarray binding, higher = more signal.
Sequence of E3 ubiquitin-protein ligase XIAP (Homo sapiens) (P98170 whole entry, looked up): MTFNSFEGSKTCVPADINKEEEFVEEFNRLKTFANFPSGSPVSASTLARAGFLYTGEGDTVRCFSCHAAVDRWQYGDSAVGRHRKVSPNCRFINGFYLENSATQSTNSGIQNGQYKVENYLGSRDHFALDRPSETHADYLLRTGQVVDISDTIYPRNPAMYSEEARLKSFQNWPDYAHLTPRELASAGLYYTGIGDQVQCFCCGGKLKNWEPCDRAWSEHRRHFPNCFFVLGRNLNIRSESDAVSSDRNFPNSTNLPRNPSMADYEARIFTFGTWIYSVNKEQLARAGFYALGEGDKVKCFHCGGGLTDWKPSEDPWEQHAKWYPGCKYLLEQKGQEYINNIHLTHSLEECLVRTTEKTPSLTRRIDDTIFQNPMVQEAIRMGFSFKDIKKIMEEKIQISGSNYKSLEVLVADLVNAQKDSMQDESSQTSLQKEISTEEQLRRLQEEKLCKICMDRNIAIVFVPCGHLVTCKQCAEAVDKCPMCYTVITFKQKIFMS

Sequence of Dihydroorotate dehydrogenase (quinone), mitochondrial (Plasmodium falciparum (isolate 3D7)) (Q08210 whole entry, looked up): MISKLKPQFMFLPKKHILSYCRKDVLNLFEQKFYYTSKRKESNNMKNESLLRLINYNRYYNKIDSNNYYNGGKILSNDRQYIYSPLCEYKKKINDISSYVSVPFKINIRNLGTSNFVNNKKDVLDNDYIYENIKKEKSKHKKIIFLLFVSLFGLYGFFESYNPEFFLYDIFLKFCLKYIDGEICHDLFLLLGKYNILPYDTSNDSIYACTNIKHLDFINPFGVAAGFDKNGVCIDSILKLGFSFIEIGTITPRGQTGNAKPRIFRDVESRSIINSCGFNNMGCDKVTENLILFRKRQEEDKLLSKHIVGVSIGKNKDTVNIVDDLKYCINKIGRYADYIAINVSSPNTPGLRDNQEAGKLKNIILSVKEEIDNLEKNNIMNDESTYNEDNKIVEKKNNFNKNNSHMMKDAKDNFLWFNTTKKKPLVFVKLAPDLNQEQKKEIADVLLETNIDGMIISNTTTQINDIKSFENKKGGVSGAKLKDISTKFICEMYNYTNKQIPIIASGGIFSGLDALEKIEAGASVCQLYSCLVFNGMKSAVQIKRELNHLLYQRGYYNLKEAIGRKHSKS

On to `CC(CCN1CCCc2nc(C)c(C)cc21)=NO[C@@H](C)c1cc(-c2c(C)cc(C)cc2C)no1`, for which the z-score in [1] is -0.616; in [2], -1.54 (inactive); in [3], -0.012 (inactive); in assay [5], 0.0525 (inactive); in assay [6], 0.39 (inactive); in assay [7] it was 0.898 (inactive). Besides, the values for the z-score in assay [8] and in assay [9] were -0.158 (inactive) and 0.378, respectively. The values for the composite z-score in assay [4] and in [10] were -0.837 (inactive) and 0.194, respectively.
In the case of `COc1ccc(O[C@H]2C=C[C@@H](c3ccccc3)O[C@@H]2COC(=O)CCC(C)=NO[C@@H]2O[C@H](COC(C)=O)[C@@H](OC(C)=O)[C@H](OC(C)=O)[C@H]2OC(C)=O)cc1`, the z-score is 0.0729 in assay [1]; 1.64 (inactive) in assay [2]; -0.169 (inactive) in [3]; -0.585 (inactive) in assay [5]; 1.37 (inactive) in assay [6]; 0.486 (inactive) in assay [7]. Also, the values for the z-score in [8] and in assay [9] were 0.167 (inactive) and 0.111, respectively. Further, the composite z-score was 0.671 (inactive) in [4] and 0.461 in [10].
Take `COc1cccc([C@H]2Oc3ccc(OC)cc3C(=NO[C@@H](C)c3cn([C@H](CO)Cc4ccccc4)nn3)[C@@H]2O)c1`: the z-score in assay [1] was -1.02; in assay [2], -0.0439 (inactive); in assay [3], -0.162 (inactive); in assay [5] it was -0.102 (inactive); in [6], -0.0779 (inactive); in assay [7], -0.712 (inactive). Besides, the values for the z-score in [8] and in assay [9] were -2.86 (inactive) and 0.22, respectively. Further, the composite z-score is 0.757 (inactive) in assay [4] and -0.0367 in assay [10].
As for `COc1cccc([C@H]2Oc3ccc(OC)cc3C(=NOC(C)CN3CCCCc4nc(C)c(C)cc43)[C@@H]2O)c1` (stereo not given in full), the z-score in [1] was -0.621; in assay [2], -0.951 (inactive); in assay [3] it was -1.16 (inactive); in assay [5], 0.253 (inactive); in assay [6] it was -0.0905 (inactive); in [7], 0.597 (inactive). The results for the z-score in assay [8] and in assay [9] were 0.748 (inactive) and -1.16, respectively. The composite z-score was -0.695 (inactive) in assay [4] and -0.0525 in assay [10].
Consider `CO[C@H]1COC(=O)CC=C[C@@H](C)[C@H](OC)COC(=O)[C@@H]2CCCN2C(=O)CC=C[C@@H]1C`, for which the z-score in assay [1] was 0.251; in [2], -1.87 (inactive); in assay [3], 0.616 (inactive); in [5], -0.638 (inactive); in assay [6], -0.055 (inactive); in assay [7], 0.601 (inactive). Further, the z-score is 0.53 (inactive) in [8] and 0.136 in assay [9]. In addition, the composite z-score is 0.52 (inactive) in assay [4] and 0.196 in assay [10].
As for `CCOC(=O)[C@H](CC(C)C)NC(=O)CCC1CC(OC(=O)NCc2ccc3c(c2)OCO3)CC2(CCCC(COC(=O)NCC(c3ccccc3)c3ccccc3)O2)O1` (stereo not given in full), the z-score is 0.842 in assay [1]; 0.724 (inactive) in assay [2]; 0.56 (inactive) in assay [3]; -0.306 (inactive) in [5]; 0.786 (inactive) in assay [6]; 0.304 (inactive) in assay [7]. Besides, the z-score in assay [8] was 0.321 (inactive); in assay [9] it was 0.509. Also, the composite z-score in assay [4] is 0.125 (inactive); in assay [10], -0.17.
On to `CC(=O)OC[C@H]1O[C@H](C#Cc2ccccc2)C=C[C@@H]1OC(C)=O`, for which the z-score was -0.153 in [1]; -2.26 (inactive) in assay [2]; -5.37 (inactive) in assay [3]; -0.339 (inactive) in [5]; -0.14 (inactive) in assay [6]; 0.731 (inactive) in [7]. Also, the z-score is 0.414 (inactive) in [8] and -2.61 in assay [9]. In addition, the figures for the composite z-score in assay [4] and in assay [10] were -0.0765 (inactive) and -0.13, respectively.
For the compound `C=Cc1ccc([C@H]2N[C@H](C(=O)O)CC[C@@H]2C)cc1`, the z-score in assay [1] was -0.869; in [2], -0.366 (inactive); in [3], -0.601 (inactive); in assay [5], -0.54 (inactive); in assay [6] it was -0.649 (inactive); in assay [7], 0.505 (inactive). Moreover, the z-score in assay [8] is 0.296 (inactive); in assay [9], -0.845. Also, the composite z-score in assay [4] was -0.13 (inactive); in assay [10] it was -0.168.
In the case of `COc1ccc(O[C@@H]2[C@H](O)CO[C@@H]2C=Cc2ccccc2)cc1`, the z-score in assay [1] was -0.489; in [2], -2.44 (inactive); in assay [3], 0.995 (inactive); in assay [5], 0.815 (inactive); in assay [6], -0.614 (inactive); in [7], -1.16 (inactive). The z-score is -1.93 (inactive) in [8] and 0.54 in assay [9]. The composite z-score is -3.01 (inactive) in assay [4] and 0.0975 in assay [10].
For the compound `COC(=O)[C@@H]1CC[C@H](C)[C@@H](c2ccc(C)cc2)N1C(=O)c1ccc(C=NO[C@@H]2O[C@H](COC(C)=O)[C@@H](OC(C)=O)[C@H](OC(C)=O)[C@H]2OC(C)=O)cc1`, the z-score in [1] is -0.124; in assay [2], 0.786 (inactive); in assay [3] it was 0.952 (inactive); in assay [5] it was -0.172 (inactive); in assay [6], 0.178 (inactive); in assay [7], -1.44 (inactive). Further, the z-score was -1.65 (inactive) in assay [8] and 0.369 in assay [9]. Also, the composite z-score is -2.7 (inactive) in [4] and 0.0131 in assay [10].
With `CC(C)CON=C1C[C@@H](O)[C@@H](O)[C@@H]2[C@@H]3C(=O)N(Cc4ccc5c(c4)OCO5)C(=O)[C@@H]3CC[C@H]12`, the z-score in [1] was 0.259; in assay [2] it was 0.151 (inactive); in [3] it was -0.146 (inactive); in assay [5] it was -0.626 (inactive); in assay [6] it was 0.812 (inactive); in assay [7] it was 0.0036 (inactive). In addition, the values for the z-score in [8] and in assay [9] were -0.0961 (inactive) and -0.0651, respectively. Moreover, the values for the composite z-score in assay [4] and in assay [10] were 0.834 (inactive) and -0.184, respectively.
Regarding `COC(=O)CC=C[C@@H](C)[C@@H](C=NOCC[C@@H]1C=C[C@H](OC(C)=O)[C@@H](COC(C)=O)O1)OC`, the z-score in [1] is -0.269; in assay [2], 0.557 (inactive); in assay [3], -0.104 (inactive); in assay [5], -0.242 (inactive); in assay [6] it was 0.47 (inactive); in assay [7] it was 0.157 (inactive). The z-score in assay [8] was 0.138 (inactive); in assay [9], -0.325. In addition, the composite z-score is 0.558 (inactive) in [4] and 0.0506 in [10].
On to `Cc1cc2c(nc1C)CCCCN2CC(C)ON=C1[C@H]2CCn3c(=O)n(-c4ccccc4)c(=O)n3[C@H]2[C@H](O)[C@@H]2O[C@H]12` (stereo not given in full), for which the z-score in [1] was -1.22; in assay [2], -0.683 (inactive); in [3] it was -3.13 (inactive); in assay [5] it was -0.525 (inactive); in assay [6] it was 0.722 (inactive); in assay [7], 0.588 (inactive). For the same compound, the z-score in assay [8] is 1.2 (inactive); in [9] it was -0.459. Moreover, the composite z-score in assay [4] is -0.498 (inactive); in [10], -0.327.
